Measurements reported in PMC7826789 (International Journal of Molecular Sciences, 2021).

Columns and labels:
Details in all cases: Compound Concentration (nM):1000
CDKL3 = system: CDKL3
CDKL5 = system: CDKL5
CHEK1 = system: CHEK1
CHEK2 = system: CHEK2
CIT = system: CIT
CLK1 = system: CLK1
CLK2 = system: CLK2
CLK3 = system: CLK3
CLK4 = system: CLK4
CSF1R-autoinhibited = system: CSF1R-autoinhibited
CSF1R = system: CSF1R
CSK = system: CSK
CSNK1A1L = system: CSNK1A1L
CSNK1A1 = system: CSNK1A1
CSNK1D = system: CSNK1D
CSNK1E = system: CSNK1E
CSNK1G1 = system: CSNK1G1
CSNK1G2 = system: CSNK1G2
CSNK1G3 = system: CSNK1G3
CSNK2A1 = system: CSNK2A1
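Further: KINOMEscan scanMAX binding as percent activity remaining versus control; lower means stronger binding.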

Row | SMILES | Percent Control (CDKL3) | Percent Control (CDKL5) | Percent Control (CHEK1) | Percent Control (CHEK2) | Percent Control (CIT) | Percent Control (CLK1) | Percent Control (CLK2) | Percent Control (CLK3) | Percent Control (CLK4) | Percent Control (CSF1R-autoinhibited) | Percent Control (CSF1R) | Percent Control (CSK) | Percent Control (CSNK1A1L) | Percent Control (CSNK1A1) | Percent Control (CSNK1D) | Percent Control (CSNK1E) | Percent Control (CSNK1G1) | Percent Control (CSNK1G2) | Percent Control (CSNK1G3) | Percent Control (CSNK2A1)
1 | CC1=C(C(=O)Nc2ccc3[nH]ncc3c2)C(c2ccc(Cl)c(Cl)c2)CC(=O)N1 (centres unmarked) [GSK299115A] | 95% | 97% | 95% | 100% | 100% | 75% | 67% | 78% | 52% | 74% | 97% | 91% | 66% | 84% | 100% | 100% | 100% | 88% | 96% | 91%
2 | NS(=O)(=O)c1ccc(N/N=C2\C(=O)Nc3ccc(C(=O)NCCc4c[nH]cn4)cc32)cc1 [GW300660X] | 100% | 36% | 100% | 64% | 100% | 72% | 5.5% | 100% | 76% | 90% | 100% | 100% | 100% | 89% | 100% | 100% | 100% | 100% | 100% | 27%
3 | Nc1ncnc2occ(-c3ccc(NC(=O)Nc4cc(C(F)(F)F)ccc4F)cc3)c12 [GW770249X] | 13% | 100% | 100% | 96% | 44% | 41% | 100% | 100% | 57% | 25% | 0.2% | 74% | 92% | 100% | 82% | 76% | 98% | 92% | 99% | 100%
4 | CN1CCN(C(=O)c2ccc(NC(=O)Nc3ccc(N(C)c4ccnc(Nc5ccc(CS(C)(=O)=O)cc5)n4)cc3)cc2)CC1.Cl [GW830263A] | 72% | 100% | 100% | 68% | 79% | 84% | 54% | 95% | 100% | 8.8% | 0% | 62% | 100% | 85% | 99% | 75% | 100% | 100% | 100% | 83%
5 | Cl.O=S1CCN(Cc2ccc(-c3ccc4ncnc(Nc5ccc(OCc6ccccc6)c(F)c5)c4c3)o2)CC1 [GW576924A] | 100% | 60% | 100% | 99% | 100% | 100% | 100% | 100% | 100% | 100% | 100% | 100% | 100% | 100% | 100% | 100% | 100% | 100% | 100% | 84%
6 | CCS(=O)(=O)c1ccc(OC)c(Nc2ncc(-c3cccc(F)c3)o2)c1 [GW621970X] | 100% | 60% | 100% | 100% | 100% | 19% | 12% | 75% | 23% | 6.2% | 48% | 98% | 100% | 100% | 100% | 100% | 100% | 100% | 100% | 6.2%
7 | COc1ccc2cc(-c3c(-c4ccncc4)nc(-c4ccc(S(C)(=O)=O)cc4C)n3C)ccc2c1 [SB-633825] | 86% | 82% | 88% | 100% | 100% | 96% | 87% | 97% | 62% | 66% | 93% | 98% | 55% | 85% | 86% | 69% | 90% | 81% | 100% | 82%
8 | Cl.c1ccc(Cc2nc3ccc(Nc4ncnc5ccccc45)cc3[nH]2)cc1 [GR269666A] | 100% | 59% | 100% | 94% | 100% | 91% | 93% | 100% | 100% | 100% | 100% | 22% | 100% | 100% | 100% | 93% | 100% | 100% | 100% | 82%
9 | NS(=O)(=O)c1ccc(N/N=C2\C(=O)Nc3ccc(-c4cnco4)cc32)cc1 [GW276655] | 37% | 16% | 100% | 93% | 79% | 36% | 24% | 100% | 37% | 88% | 100% | 92% | 78% | 76% | 60% | 96% | 100% | 72% | 91% | 50%
10 | Cl.O=C(O[C@H]1CN[C@H](C#Cc2cc3ncnc(Nc4ccc5c(cnn5Cc5ccccc5)c4)c3s2)C1)N1CCOCC1 [GSK200398A] | 100% | 40% | 100% | 24% | 77% | 83% | 100% | 90% | 100% | 87% | 100% | 67% | 92% | 89% | 91% | 79% | 92% | 100% | 92% | 75%
